Results published in PubChem BioAssay AID1259415 (National Center for Advancing Translational Sciences (NCATS), 2018).
The campaign covered roughly 410,000 compounds. About 18,000 (4.4%) were called active. Roughly 7% stayed inconclusive and do not appear here. The list comes from a sample in which actives are over-represented; it also holds similar structures and randomly drawn compounds. Values without a mark were called inactive. No stated cut-off is given here; in the data, active means activity change below about -60%; inconclusive means no clear call, values can overlap the other calls; inactive means above about -39%.

assay: qHTS Assay for inhibitors of the human cytomegalovirus (HCMV); conditions: HFF cells, HCMV-luciferase reporter, 72 h; at 57.5 µM; active compounds read low
How it was run: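 Screen run at 2 compound doses on HFFs infected with reporter HCMV, MOI 1 PFU/cell. Luciferase activity from cell lysates at 72 h post infection gave inhibition relative to buffer-only and Salinomycin wells.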
On the % scale 0 is the no-effect control and ±100 the full control effect.

Compound	activity change, negative = inhibition
Cn1c(COc2ccccc2C(C)(C)C)nc2ccccc21	-14.6%
O=C(CN1CCCCCC1)Nc1ccc(Br)cc1Br	32.3%
COc1ccc(NC(=O)c2sc3nc(-c4cc5cccc(OC)c5oc4=O)[nH]c(=O)c3c2C)cc1	-14.2%
Cc1oc2ncn(CC(C)C)c(=O)c2c1C(=O)N1CCN(c2ccccc2F)CC1	14.5%
COC(=O)c1scc(-c2ccccc2)c1S(=O)(=O)Nc1ccccc1	-65.6% (active)
COc1cc(NC(=O)Cn2c(=O)n(Cc3ccco3)c(=O)c3oc4ccccc4c32)cc(OC)c1	-18.5%
CC(C)CNC(=S)NNC(=O)c1ccccc1OC(F)F	2.34%
CSc1ccc(Cl)c(C(=O)OCC(=O)N2CCNC2=O)c1	-17%
CCOC(=O)c1c(NC(=O)C2CCN(S(=O)(=O)c3ccc(Cl)cc3)CC2)sc2c1CCCC2	-10.4%
CN(c1ccccc1)c1ccc([N+](=O)[O-])c2nonc12	-75% (active)
CN(C)S(=O)(=O)c1ccc(N2CCCC2=O)c([N+](=O)[O-])c1	-23.4%
Cc1c(S(=O)(=O)NC(C)c2ccccc2)c(=O)n(C)c(=O)n1C (stereo not drawn)	-5.67%
CCc1c(C)sc(NC(=O)C2c3ccccc3Oc3ccccc32)c1C(=O)OC(C)C	23.5%
COCC(C)n1c(SCc2ccc(C(=O)OC)o2)nc2ccccc2c1=O (stereo not drawn)	-23%
Cc1nnc(NC(=O)CSc2nc3c([nH]c4ccccc43)c(=O)n2-c2cccc(Cl)c2)s1	-12.8%
CCc1cccc(NC(=O)CN(C)S(=O)(=O)c2ccc3[nH]c4c(c3c2)CCCC4)c1	3.8%
COc1ccc(-c2c(C)c3ccc(O)c(CN4CCCC4)c3oc2=O)cc1OC	8.47%
Cc1ccc(OCC(=O)OCc2cc(=O)n3nc(C4CC4)sc3n2)cc1	-34%
CNc1ccc(-c2nc(-c3ccco3)no2)cc1[N+](=O)[O-]	102%
COc1ccc(C)cc1-n1nnnc1SCC(=O)c1cc(C)n(Cc2ccco2)c1C	39.6%
Cn1c2ccccc2c2cc(/C=C(\NC(=O)c3ccccc3)C(=O)NCC(=O)O)ccc21	-0.653%
CN(CC(=O)Nc1ccc(C(N)=O)cc1)S(=O)(=O)c1ccc2c(c1)OCCO2	21.6%
Cc1cc(C(=O)NC2CCCc3c2cnn3-c2cccc(C)c2C)c(C)o1 (stereo not drawn)	-73.8% (active)
O=C(CSc1nnc(-c2ccncc2)n1-c1ccccc1)Nc1ccc(Cl)c(Cl)c1	-5.77%

Compound	activity change, negative = inhibition
COc1ccccc1NC(=O)CSC1=Nc2ccccc2C2=NC(CC(=O)NCc3cccs3)C(=O)N12 (stereo not drawn)	11.4%
COCCn1c(=S)[nH]c2cc(C(=O)NCCc3ccc(OC)c(OC)c3)ccc2c1=O	29.3%
Cc1cccc(N2CCN(C(=O)c3cc4c(=O)[nH]c5ccccc5c4n3C)CC2)c1C	-65.2% (active)
O=C(NC1CCCCC1)c1ccc(Cn2c(SCc3ccccc3)nc3cccnc32)cc1	13.4%
NC(=S)NN=Cc1ccc(OC(=O)COc2cc(Cl)c(Cl)cc2Cl)cn1	-75.3% (active)
Cc1cccc(NC(=O)NC2(C)CCS(=O)(=O)C2)c1 (stereo not drawn)	14.3%
CC(C)(C)OC(=O)C[C@@H]1C/C=C\C[C@@H](CC(=O)N[C@H](CO)Cc2ccccc2)C(=O)NC[C@@H](c2ccccc2)OC1=O	-6.88%
COc1cccc(N2CCN(c3ccc4nnc(CCC(=O)N5CCN(C)CC5)n4n3)CC2)c1	-14.4%
N#CC1=C(SCc2ccc(C#N)cc2)N=C(N)C(c2nc(-c3ccccc3)cs2)C12CCCCC2 (stereo not drawn)	-98.4% (active)
COc1ccccc1/C=C1\SC(=O)N(CCC(=O)N(C)C2CCS(=O)(=O)C2)C1=O (stereo not drawn)	-7.61%
Cc1ccc(NC(=O)NNC(=O)c2sccc2-n2cccc2)cc1	-19%
CSc1ncnc2c1ncn2CCCNCc1ccco1	11.8%
O=C(Nc1ccc(Br)cc1)c1ccc(Br)c(S(=O)(=O)NCc2ccccc2)c1	-106% (active)
O=S(=O)(Nc1ccc(-c2ccc(N3CCOCC3)nn2)cc1)c1cc(Cl)ccc1Cl	-19.8%
CCOC(=O)c1cccc(NS(=O)(=O)c2cn(C)c(C)n2)c1	2.44%
CCCNC(=O)C[C@@H]1CC[C@@H]2[C@H](COC[C@H](O)CN2C(=O)c2cc(Cl)cc(Cl)c2)O1	-17.8%
O=C(CCc1nc(CN2CCN(S(=O)(=O)c3ccc(Br)cc3)CC2)no1)N1CCCCC1	20.2%
COCCNC(=O)c1ccc(N2CCC3(CC2)OCCO3)c([N+](=O)[O-])c1	-4.44%
C/C(=N\NS(=O)(=O)c1ccc(Cl)cc1)c1ccc(NC(=O)c2ccco2)cc1	-65.3% (active)
COc1cccc(C(=O)NC2=NC(c3ccc(N(C)C)cc3)CC(=O)N2)c1 (stereo not drawn)	1.4%
CCCCCc1c(-c2ccc(OC)c(OC)c2)ncn1CCc1ccccc1OC	-102% (active)
N#C/C(=C/c1ccc(N2CCCCC2)o1)C(=O)NCCc1c[nH]c2ccccc12	-60.4% (active)
COc1ccccc1CNc1nc2ccc(Cl)cc2n2cnnc12	25.8%
Cc1ccc(OCCOCCOc2ccc(Br)cc2/C=N\NC(=O)c2ccncc2)cc1	-1.54%

Compound	activity change, negative = inhibition
CC(=O)Oc1cc2c(C(=O)NCCN3CCOCC3)c(C)oc2c2ccccc12	55.4%
Cc1cc(NC(=O)CS(=O)(=O)c2cn(C)c3ccccc23)no1	-74.2% (active)
COc1ccc(C(=O)COC(=O)c2c(C)noc2C)cc1Cl	-19.5%
NCCCCCC(=O)N/N=C/c1ccc2nccnc2c1	-14.8%
COc1cc(/C=N/O)cc(Br)c1OS(=O)(=O)c1ccc(C)cc1	-76.2% (active)
O=C(C[C@H]1C/C=C\C[C@@H](NC(=O)OCC2c3ccccc3-c3ccccc32)C(=O)O[C@@H](c2ccccc2)CNC1=O)N[C@H](CO)Cc1ccccc1	-86.9% (active)
COc1ccc(C(C[N+](=O)[O-])n2nc(C)cc2C)cc1 (stereo not drawn)	-11%
COc1cccc(-c2nc(S(=O)(=O)c3ccc(C)cc3)c(NCc3ccccc3)o2)c1	2.24%
COc1ccnc(Oc2ccccc2)n1	5%
COc1ccc(-c2cc(C(=O)NCc3cc(OC)c(OC)c(OC)c3)[nH]n2)cc1	3.93%
Cc1cc(C)cc(NS(=O)(=O)c2cc3c(cc2C)NC(=O)CO3)c1	-26.3%
CN(C)S(=O)(=O)c1cc(C(=O)Nc2ccn(C)n2)c(Cl)cc1Cl	0% (active)
Cc1ccc(CCNC(=O)c2nnc(Cc3cccc(F)c3)o2)cc1	-16.3%
CCc1nnc(NC(=O)C2CCN(C(=O)c3ccccc3C)CC2)s1	17.6%
CC1CN(C(=O)N2CCC(C(=O)NCc3ccco3)CC2)c2cc(Cl)ccc2O1 (stereo not drawn)	-3.73%
COc1ccc(NC(=O)c2ccc3nc(CCc4ccccc4)oc3c2)c(OC)c1	15.1%
Cc1ccc2c(c1)N(S(=O)(=O)c1cc(-c3cc(C)no3)ccc1C)CCO2	-81.3% (active)
COC(=O)c1cc2n(n1)CCCNC2=O	14.4%
CCN(CCCNC(=O)CSc1cc(=O)n(C)c2cc(Cl)ccc12)c1cccc(C)c1	1.12%
CCOc1ccc(CNC(=O)C2CCCN(c3nnc(C)c4c(C)n(-c5ccccc5)nc34)C2)cc1 (stereo not drawn)	-67.7% (active)
Cn1c(=O)c2c(nc(N3CCCCCC3)n2CC(O)COc2ccc(Cl)cc2)n(C)c1=O (stereo not drawn)	16.7%
Cc1cc(C)c(NC(=O)CN2C(=O)c3cccnc3Oc3ccc(Cl)cc32)c(C)c1	0%
CCC(CC)c1nn2cc(-c3ccccc3)nc2s1	-21.9%
COc1ccc(Cc2nc3ccc(C(=O)NCc4ccccc4Cl)cc3o2)cc1	-18%

Compound	activity change, negative = inhibition
COc1cc(C(=O)NCCc2csc3nc(-c4ccccc4C)nn23)cc(OC)c1OC	7.41%
CCOc1ccccc1NC(=O)c1ccc2c(c1)CCN2S(=O)(=O)c1ccc(C)cc1	18.6%
CC1CCCN(Cc2nc3c(c(=O)n(C)c(=O)n3C)n2CC(=O)c2ccccc2)C1 (stereo not drawn)	-14.9%
Cc1nc2c(C(=O)NCc3ccc4c(c3)OCO4)c[nH]n2c(=O)c1Cc1ccccc1F	-7.59%
COc1ccc(SSc2ccc(OC)cc2C(=O)O)c(C(=O)O)c1	4.79%
COc1ccc(-n2c(C)nc3c(cnn3-c3ccc(F)cc3)c2=O)cc1	-33.7%
CCN1N=C(c2ccccc2)CCC1=O	-24.2%
CC1CN(C(=O)c2cc(COc3c(F)cccc3F)on2)CCN1C (stereo not drawn)	3.63%
Cc1cccc(NC(=S)N2CCC(C(=O)c3ccc(F)cc3)CC2)c1	15%
COc1ccc(NC(=O)CCc2nnc3n(CC(C)C)c(=O)c4ccccc4n23)cc1OC	-15.8%
O=C(CCSc1ccccc1)N1CCN(c2ccccc2F)CC1	72.3%
Cc1cc(C)c2nc3nc(C)cc(C)c3c(N)c2c1	-100% (active)
CC1(C)CC2CC(C)(CN2c2ncnc3ccc(Br)cc23)C1 (stereo not drawn)	-62.4% (active)
NC(=O)C1CCN(C(=O)CC2C(=O)NCCN2Cc2cccc(Oc3ccccc3)c2)CC1 (stereo not drawn)	-38.9%
COc1ccc(-c2cc(C(F)(F)F)nc(S(C)(=O)=O)n2)cc1OC	-98.2% (active)
Cc1ccc2nc(C)c3c(c2c1)N(c1ccccc1)CC3	-71.1% (active)
Cc1ccc(C)c(NC(=O)C2CCCN(S(=O)(=O)c3cn(C)cn3)C2)c1 (stereo not drawn)	44.9%
Cc1cc2c(cc3c(SCc4nc(-c5ccccc5)oc4C)nnc(C)n32)o1	-3.85%
Cc1nn(-c2ccc(N3CCCCC3)nn2)c(C)c1CCC(=O)NCc1ccccc1F	-16.6%
Cc1ccc2c(=O)c(C(=O)c3cccc(Cl)c3)cn(CC(=O)NCc3ccccc3)c2n1	-12.2%
Cc1ccc(-c2nn(CCC(=O)Nc3ccc(Cl)c(Cl)c3)c(=O)c3ccccc23)cc1	-16.5%
